The values that follow come from PubChem BioAssay (NCATS).

The structures appear in SMILES notation. Records with an inconclusive call do not appear. Activity calls are given as the source filed them. Calls follow the shape of the dose curve; as a rule, active = well fitted cell-killing curve with a large enough effect; inconclusive = small, poorly fitted or top-dose-only effect, or effect the other way; inactive = no such curve, though single readings can be large or run the other way. Non-standard residues stand in square brackets, D forms with d. Residues, ends and D or L forms follow the SMILES beside them. *: point of attachment. Nva = CCC[C@H](N)C(=O)O; Cbz = O=C(OCc1ccccc1)*
Potency is read from the fitted curve at half-maximal effect.

The nature of this experiment: qHTS of pediatric cancer cell lines to identify multiple opportunities for drug repurposing: Confirmatory screen for NB-EBc1 cells (AID 1347115).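 Also: cells exposed to compound for 48 h before the viability read; nearly all actives have a fitted effect of over 45% in size.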 As to conditions: NB-EBc1 neuroblastoma cells, viability (cytotoxicity); series mostly up to 45.9 µM. The source says:
Drug repurposing or repositioning has been offered as a strategy for drug development in oncology programs. This approach has special potential for childhood cancers and other rare or orphan diseases, where the expected return on new drug development has been a disincentive to pharmaceuticals.
In this project we exploit the poly-pharmacology of drugs to discover new indications via phenotypic screening of a panel of 19 well-characterized cell lines derived from solid tumors seen in children and adolescents. The goal is to identify approved drugs with previously unrecognized anticancer properties that has the potential to reveal new mechanisms and biological processes involved in carcinogenesis or drug resistance. We employed a titration-based paradigm (quantitative high-throughput screening or qHTS), where all compounds were tested at multiple concentrations for their effect on cell viability. Concentration-response curves (CRCs) were derived directly from the primary screen, and both potency and efficacy values were used to identify compounds with robust bioactivity profiles. We screened the NIH Chemical Genomics Center (NCGC) Pharmaceutical Collection (NPC) and Mechanism Interrogation Plate (MIPE) small molecule collections of approved and investigational compounds against these cell lines; and measured metabolically active cells after 48 hours of compound treatment as a proxy for cell viability.
Assay Submitter: Nathalia J. Martinez, National Center for Advancing Translational Sciences, National Institutes of Health, Rockville, MD, USA; email: natalia.martinez@nih.gov
[1] Shen, M et al. Quantitative high-throughput phenotypic screening of pediatric cancer cell lines identifies multiple opportunities for drug repurposing. Oncotarget 2017 Dec 19;9(4):4758-4772. PMID 29435139.
The cells were obtained from University of North Carolina (UNC), Pediatric Preclinical Testing Program (PPT), and Coriell Institute (CI).
qHTS cell viability assay:
Cells were assayed in growth media at a density of 500-1,000 cells/well. Five microliters of cells were dispensed into 1,536-well, white, solid-bottom, TC-treated plates (Greiner Bio One) using a multidrop dispenser and incubated at 37 degrees C, 5% CO2, under a humidified atmosphere for 5 hours. Twenty-three nanoliters of compounds and controls (neutral control DMSO or positive control bortezomib at final concentration of 2.3 µM) were subsequently transferred by Kalypsys pintool. For primary screens, the MIPE collection was tested at 11-point dilutions (final concentrations range from 0.78 nM to 46 µM) and the NPC collection at 8-point dilutions (final concentrations range from 0.59 nM to 46 µM). Compounds tested in follow-up screens were assayed at 11-point dilutions. Cells were incubated for 48 hours, followed by addition of 3 µL of CellTiter-Glo (Promega). After a 15 min incubation at room temperature, samples were analyzed for luminescence intensity using a ViewLux High-throughput CCD imager equipped with clear filters.
With `C[C@@]12C(=O)OC(=O)[C@@]1(C)C1CCC2O1`, the Potency is 2.08 µM (active).

Turning to `CC(C)(N)c1ccc(-c2nc3ccccc3nc2-c2ccccc2)cc1`, the Potency result is “inactive”.

For `CC(C=CC(=O)NO)=C[C@@H](C)C(=O)c1ccc(N(C)C)cc1`, the Potency was 0.585 µM (active). `COc1cc(C[C@@H](CO)[C@H](CO)Cc2ccc(O)c(OC)c2)ccc1O`: the Potency entry is “inactive”. Take `CC(=O)NCC(=O)N1[C@H]2CC[C@H]1c1cc(Nc3ncc(C(F)(F)F)c(NC4CCC4)n3)ccc12`: the Potency was 9.27 µM (active). Turning to `C=CC(=O)Nc1ccc2ncnc(Nc3ccc(OCc4cccc(F)c4)c(Cl)c3)c2c1`, the Potency was 20.8 µM (active). To `C=C1C(=CC=C2CCC[C@]3(C)[C@@H]([C@H](C)CCCC(C)(C)O)CC[C@@H]23)C[C@@H](O)C[C@@H]1O` belongs 2.61 µM (active). For `CC(=O)N1CCN(c2ccc(OCc3nn(C)c(C)c3-c3cccc4c(CCCOc5cccc6ccccc56)c(C(=O)O)n(Cc5cccnc5)c34)cc2)CC1` the value was “inactive”. Consider `COc1cc([C@@H]2c3cc4c(cc3[C@H](O)[C@H]3COC(=O)[C@@H]23)OCO4)cc(OC)c1OC`, for which the Potency is 3.29 µM (active). For the compound `CC(=O)ON=C1C(c2c(O)[nH]c3cc(Br)ccc23)=Nc2ccccc21`, the Potency is 16.5 µM (active). For `O=C(Nc1cc2cc[nH]c2cn1)c1ccccc1` the value was 16.5 µM (active); for `C[C@H]1[C@@H](OC(=O)CCC(=O)O)O[C@@H]2O[C@@]3(C)CC[C@@H]4[C@H](C)CC[C@@H]1[C@@]24OO3`, 5.22 µM (active). Regarding `COC[C@H](NC(=O)c1cnc(C)s1)C(=O)N[C@@H](COC)C(=O)N[C@@H](Cc1ccccc1)C(=O)[C@@]1(C)CO1`, the Potency was 0.208 µM (active).

With `Cc1cnc(Nc2ccc(CN3CCOCC3)cc2)nc1Nc1cccc(S(=O)(=O)NC(C)(C)C)c1`, the Potency was 10.4 µM (active).

Regarding `N#CNC(=NCCCCCCOc1ccc(Cl)cc1)Nc1ccncc1`, the Potency is 0.0414 µM (active). `CC(C)N1[N]C(=C2C=c3cc(O)ccc3=N2)c2c(N)ncnc21`: the Potency is 4.14 µM (active).

Regarding `CN(C)c1ccc(C(=O)NCCCCCCC(=O)NO)cc1`, the Potency is 2.33 µM (active). Consider `CC(C=CC1=C(C)CCCC1(C)C)=CC=CC(C)=CC(=O)Nc1ccc(O)cc1`, for which the Potency is 13.5 µM (active). For `CCN(CC)CCNC(=O)c1c(C)[nH]c(C=C2C(=O)Nc3ccc(F)cc32)c1C` the value was “inactive”; for `CC1(C)O[C@@H]2C[C@H]3[C@@H]4CCC5=CC(=O)C=C[C@]5(C)[C@@H]4[C@@H](O)C[C@]3(C)[C@]2(C(=O)CO)O1`, “inactive”. For `CCC(C=C[C@@H]1OC(=O)C=C[C@H]1C)=C[C@H](C)CC=CC(C)=C[C@@H](C)C(=O)[C@@H](C)[C@H](O)[C@@H](C)CC(C)=CC(=O)O`, the Potency was 0.0361 µM (active).

As for `O=C(C=CC#Cc1cccc(NS(=O)(=O)c2ccccc2)c1)NO`, the Potency is 5.85 µM (active). Consider `O=C1NC(=O)C(=Cc2ccc3nccc(-c4ccncc4)c3c2)S1`, for which the Potency result was “inactive”.

In the case of `CCOC(=O)C1=C(C)NC(=S)NC1c1cccc(O)c1` (stereo not given), the Potency result is “inactive”. To `CN[C@H]1[C@@H](O)[C@@H]2O[C@@H]3O[C@H](C)CC(=O)[C@]3(O)O[C@@H]2[C@@H](NC)[C@H]1O` belongs “inactive”; to `CCC[C@@H](C=O)NC(=O)[C@H](CC(C)C)NC(=O)[C@H](CC(C)C)NC(=O)OCc1ccccc1` (Cbz-Leu-Leu-[Nva]-aldehyde), 2.33 µM (active); to `COc1cc(O)c2c(c1)C1OC1C[C@H](O)[C@H](O)C(=O)C=CC[C@H](C)OC2=O` (stereo not given in full), 5.85 µM (active).

For `COc1cccc2c1C(=O)c1c(O)c3c(c(O)c1C2=O)C[C@@](O)(C(=O)CO)C[C@@H]3O[C@H]1C[C@H](N)[C@H](OC2CCCCO2)[C@H](C)O1` (stereo not given in full), the Potency is 1.65 µM (active). For `O=C(O)C[C@H](O)C[C@H](O)C=Cc1c(C2CC2)nc2ccccc2c1-c1ccc(F)cc1` the value was “inactive”; for `CN[C@@H]1C[C@H]2O[C@@](C)([C@H]1OC)n1c3ccccc3c3c4c(c5c6ccccc6n2c5c31)C(=O)N[C@H]4O`, 2.61 µM (active); for `O=C(C=CC=Cc1ccc2c(c1)OCO2)N1CCCCC1`, “inactive”.

For the compound `C=CCNC1=C2C[C@@H](C)C[C@H](OC)[C@@H](O)[C@@H](C)C=C(C)[C@H](OC(N)=O)[C@@H](OC)C=CC=C(C)C(=O)NC(=CC1=O)C2=O`, the Potency was 7.37 µM (active). For `COC1=C2C[C@@H](C)C[C@H](OC)[C@@H](O)[C@@H](C)C=C(C)[C@H](OC(N)=O)[C@@H](OC)C=CC=C(C)C(=O)NC(=CC1=O)C2=O` the value was 9.27 µM (active). For `Nc1ncn([C@@H]2O[C@H](CO)[C@@H](O)[C@@H]2O)c(=O)n1` the value was 13.1 µM (active); for `Cc1cnc(Nc2ccc(N3CCN(C)CC3)cc2)nc1Nc1cccc(S(=O)(=O)NC(C)(C)C)c1`, 14.7 µM (active); for `NS(=O)(=O)OC[C@@H]1C[C@@H](n2ccc3c(N[C@H]4CCc5ccccc54)ncnc32)C[C@H]1O`, “inactive”. For `CC(=O)[C@]1(O)Cc2c(O)c3c(c(O)c2[C@@H](O[C@H]2C[C@H](N)[C@@H](O)[C@H](C)O2)C1)C(=O)c1ccccc1C3=O`, the Potency was 0.465 µM (active).

Take `CNC(=O)c1ccc(Nc2cc(Nc3ccccc3S(=O)(=O)C(C)C)c3cc[nH]c3n2)nc1`: the Potency was 5.85 µM (active). For the compound `CC(C)C[C@H](NC(=O)[C@@H](NC(=O)c1cccc(-c2ccccc2)n1)[C@@H](C)O)B(O)O`, the Potency is 0.0585 µM (active). To `CC[C@@]1([C@@H]2O[C@@H]([C@H]3O[C@@](O)(CO)[C@H](C)C[C@H]3C)C[C@H]2C)CC[C@H]([C@]2(C)CC[C@]3(C[C@H](O)[C@@H](C)[C@@H]([C@@H](C)[C@@H](OC)[C@H](C)C(=O)O)O3)O2)O1` belongs 1.62 µM (active).
